Here are results for eight compounds from publication PMC11062922 (Nature Chemical Biology, 2023).

Common to all, as to design: species or system human, MV4-11 + K-562 + COLO205 + SK-N-BE2 + OVCAR-8
One test has as its system DYRK1A. The conditions noted are these: read-out: apparent Kd; compound concentrations: 100 nM and 1000 nM (sheet 'Samples'), CATDS: 0.176247651150404; n = 1.
A further test relates to CDK7. Conditions: read-out: apparent Kd, n = 1.
Another test concerns ERCC2. The conditions noted are these: read-out: apparent Kd, n = 1.
The subject of a further test is FER. The conditions noted are these: read-out: apparent Kd, n = 1.
The next test deals with FLT3. Conditions: read-out: apparent Kd; compound concentrations:100 nM and 1000 nM (sheet 'Samples'); n = 1.
For the next test, the system named is PIP4K2C. The conditions noted are these: read-out: apparent Kd; compound concentrations:100 nM and 1000 nM (sheet 'Samples'); n = 1.
The next test concerns PLK4. The conditions noted are these: read-out: apparent Kd, n = 1.
The next test has as its system PRKAA1. Conditions: read-out: apparent Kd, n = 1.
For another test, the system named is PRKCD. Conditions: read-out: apparent Kd; compound concentrations:100 nM and 1000 nM (sheet 'Samples'); n = 1.
Another test has as its system PRKCQ. The conditions noted are these: read-out: apparent Kd, n = 1.
The next test has as its system PTK2B. The conditions noted are these: read-out: apparent Kd, n = 1.
The test system of a further test is PTK2. Conditions: read-out: apparent Kd, n = 1.
The next test has as its system RPS6KA6. Conditions: read-out: apparent Kd, n = 1.
Another test deals with STK10. The conditions noted are these: read-out: apparent Kd, n = 1.
The subject of another test is LATS1. Conditions: read-out: apparent Kd, n = 1.
For a further test, the system named is CDKL5. The conditions noted are these: read-out: apparent Kd; compound concentrations:100 nM and 1000 nM (sheet 'Samples'); n = 1.
Another test has as its system MARK4. Conditions: read-out: apparent Kd, n = 1.
For the next test, the system named is MYLK3. Conditions: read-out: apparent Kd; compound concentrations:100 nM and 1000 nM (sheet 'Samples'); n = 1.
[1] abbreviates: compound concentrations:100 nM and 1000 nM (sheet 'Samples').

Read-outs that look alike come from different tables or passages of the source.

For the compound `O=C1N=C(Nc2ccccc2)S/C1=C\c1ccc2ncccc2c1` [RO4493940-000], in the test on DYRK1A, the potency estimated from few doses was 1930 nM.

Consider `Cl.Cl.NCC(C(=O)Nc1cc(Br)c(-c2ccnc3[nH]ccc23)s1)c1ccccc1.NCC(C(=O)Nc1cc(Br)c(-c2ccnc3[nH]ccc23)s1)c1ccccc1` (stereo not shown) [GSK1269851A], for which the potency estimated from few doses in the test with CDK7 (setting [1]) was 44.7 nM; in the test on ERCC2 (setting [1]), 37.5 nM; in the test with FER (setting [1]) it was 56.2 nM; with FLT3, 1450 nM; in the test with PIP4K2C it was 1930 nM; in the test on PLK4 (setting [1]), 523 nM. Besides, the potency estimated from few doses was 548 nM in the test with PRKAA1 (setting [1]); 2130 nM in the test with PRKCD; 1130 nM in the test on PRKCQ (setting [1]); 63.1 nM with PTK2B (setting [1]); 422 nM in the test on PTK2 (setting [1]); 364 nM with RPS6KA6 (setting [1]). In the test on STK10 (setting [1]), the potency estimated from few doses is 2030 nM.

Regarding `CCn1c(-c2nonc2N)nc2c(C#CC(C)(C)O)nc(OCCNC)cc21.Cl` [GSK949675A], the potency estimated from few doses was 401 nM in the test with LATS1 (setting [1]) and 1680 nM in the test on PRKCQ (setting [1]).

As to `CC(C)N1CCC(n2cnc(-c3ccc(F)cc3)c2-c2ccnc(N)n2)CC1` [SB-223132], the potency estimated from few doses in the test on CDK7 (setting [1]) was 310 nM; in the test on CDKL5 it was 1520 nM; in the test with ERCC2 (setting [1]) it was 206 nM; with FER (setting [1]) it was 358 nM; in the test on PIP4K2C it was 1200 nM; in the test on PLK4 (setting [1]), 757 nM. The potency estimated from few doses in the test on PRKAA1 (setting [1]) was 631 nM; in the test with PTK2B (setting [1]), 378 nM; in the test on PTK2 (setting [1]), 433 nM; with RPS6KA6 (setting [1]) it was 466 nM; in the test on STK10 (setting [1]), 2020 nM.

Regarding `CN1C[C@@H]2Cn3c(c(C4=C(c5cn(C)c6ccccc56)C(=O)NC4=O)c4ccccc43)C[C@H]2C1.Cl` [RO0320234-001], the potency estimated from few doses with CDK7 (setting [1]) was 137 nM; in the test with ERCC2 (setting [1]), 123 nM; in the test on FER (setting [1]), 94.8 nM; in the test on LATS1 (setting [1]), 1780 nM; in the test with MARK4 (setting [1]) it was 1210 nM; in the test with PLK4 (setting [1]), 500 nM. For the same compound, the potency estimated from few doses in the test with PRKAA1 (setting [1]) is 248 nM; in the test with PTK2B (setting [1]), 193 nM; in the test on PTK2 (setting [1]), 129 nM; in the test on RPS6KA6 (setting [1]), 215 nM; with STK10 (setting [1]), 2020 nM.

With `CCn1c(-c2nonc2N)nc2c(C#CCN)ncc(OCCCN)c21.O=C(O)C(F)(F)F` [GSK561866B], the potency estimated from few doses in the test on LATS1 (compound concentrations: 100 nM and 1000 nM (sheet 'Samples'), CATDS: 0.187665654048491) was 38.9 nM.

For the compound `Clc1cc(Cl)cc(Nc2ccnc(Nc3cc(Cl)cc(Cl)c3)n2)c1` [GSK175726A], the potency estimated from few doses in the test with CDK7 (compound concentrations: 100 nM and 1000 nM (sheet 'Samples'), CATDS: 1.9330129421886999E-2) is 142 nM; with ERCC2 (compound concentrations: 100 nM and 1000 nM (sheet 'Samples'), CATDS: 2.00031391959163E-2), 132 nM; in the test with FER (compound concentrations: 100 nM and 1000 nM (sheet 'Samples'), CATDS: 2.0209257750724199E-2) it was 130 nM; in the test on LATS1 (compound concentrations: 100 nM and 1000 nM (sheet 'Samples'), CATDS: 8.3705854443938306E-3), 1830 nM; in the test on MARK4 (compound concentrations: 100 nM and 1000 nM (sheet 'Samples'), CATDS: 9.0821419541050104E-3) it was 1200 nM; in the test with PLK4 (compound concentrations: 100 nM and 1000 nM (sheet 'Samples'), CATDS: 9.9833619636259807E-3) it was 805 nM. Also, the potency estimated from few doses in the test on PRKAA1 (compound concentrations: 100 nM and 1000 nM (sheet 'Samples'), CATDS: 1.70258179859262E-2) was 183 nM; with PRKCQ (compound concentrations: 100 nM and 1000 nM (sheet 'Samples'), CATDS: 8.3428687268584899E-3), 1870 nM; in the test with PTK2B (compound concentrations: 100 nM and 1000 nM (sheet 'Samples'), CATDS: 1.7764778222698001E-2) it was 168 nM; in the test with PTK2 (compound concentrations: 100 nM and 1000 nM (sheet 'Samples'), CATDS: 2.2055583015587899E-2), 111 nM; in the test with RPS6KA6 (compound concentrations: 100 nM and 1000 nM (sheet 'Samples'), CATDS: 2.32464475712073E-2), 101 nM; in the test with STK10 (compound concentrations: 100 nM and 1000 nM (sheet 'Samples'), CATDS: 8.4721916216742802E-3), 1710 nM.

For the compound `NCCNS(=O)(=O)c1ccc(-c2ccnc3[nH]ccc23)cc1` [GSK977617A], the potency estimated from few doses in the test with CDK7 (setting [1]) is 159 nM; in the test with ERCC2 (setting [1]), 203 nM; in the test on FER (setting [1]), 238 nM; with LATS1 (setting [1]), 121 nM; in the test on MYLK3 it was 996 nM; with PLK4 (setting [1]) it was 584 nM. Besides, the potency estimated from few doses is 453 nM in the test on PRKAA1 (setting [1]); 1080 nM with PRKCD; 1950 nM in the test with PRKCQ (setting [1]); 335 nM in the test on PTK2B (setting [1]); 343 nM in the test with PTK2 (setting [1]); 373 nM with RPS6KA6 (setting [1]). In the test on STK10 (setting [1]), the potency estimated from few doses is 2400 nM.
